According to PubChem BioAssay (NCATS):
Records with an inconclusive call do not appear. Activity calls are given as the source filed them. The call rests on the fitted dose curve; in most records, active means well fitted curve in the direction sought with a large enough effect; inconclusive means small, poorly fitted or top-dose-only effect, or another doubt; inactive means no such curve, though single readings can be large; an effect the other way counts as inactive or inconclusive.

What was measured:
[1] = HepG2 cells viability qHTS for Zika virus inhibitors (AID 1347168); further: potency means the concentration at half of the fitted maximal effect
In short: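 Cells seeded at 2.5 x 10^5 cells/mL in DMEM with 4% FBS and attached overnight at 37 degrees C, then exposed to compound for 24 to 48 hours. Viability read as ATP content by CellTiter Glo luminescence.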

[2] = Tertiary RLuc qRT-PCR qHTS assay for Zika virus inhibitors (AID 1347169); further: nearly all actives have a fitted effect of over 55% in size; further: potency means the concentration at half of the fitted maximal effect
In short: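 Vero cells (1,000/well) infected with recombinant ZIKV-RLuc (Cambodian) at MOI 1-2 after compound addition, 48-72 hrs at 37 degrees C. Live-cell Renilla luciferase substrate added; luminescence read after 1-1.5 hrs.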

[3] = OV-KATE Cancer Cell Toxicity qHTS against the NCATS CANVASS Library (AID 1347345)
In short: (§1)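 Cells were seeded at 1000 per well, allowed 4 h at 37 degrees C/5% CO2, then pin-treated with an 11-point compound series. After 72 h, viability was read as CellTiter-Glo luminescence following 15min at room temperature.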

[4] = HPAF-II Cancer Cell Toxicity qHTS against the NCATS CANVASS Library (AID 1347346); further: nearly all actives have a fitted effect of over 55% in size
In short: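 HPAF-II cells were seeded at 1000 cells/well, allowed to settle for 4 h at 37 degrees C, then exposed to compounds in an 11-point series for 72 h. Viability was read by CellTiter-Glo luminescence.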

[5] = UWB1.289 Cancer Cell Toxicity qHTS against the NCATS CANVASS Library (AID 1347347); settings: UWB1.289 viability, CellTiter-Glo luminescence, 72 h; further: potency means the concentration at half of the fitted maximal effect; nearly all actives have a fitted effect of over 60% in size
In short: as §1

[6] = OV-SAHO Cancer Cell Toxicity qHTS against the NCATS CANVASS Library (AID 1347348); further: nearly all actives have a fitted effect of over 55% in size
In short: as §1

[7] = Panc-1005 Cancer Cell Toxicity qHTS against the NCATS CANVASS Library (AID 1347349); further: nearly all actives have a fitted effect of over 60% in size; further: potency means the concentration at half of the fitted maximal effect
In short: as §1

[8] = U-118MG Cancer Cell Toxicity qHTS against the NCATS CANVASS Library (AID 1347351)
In short: as §1

[9] = COV-362 Cancer Cell Toxicity qHTS against the NCATS CANVASS Library (AID 1347352)
In short: (§2)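 Cells were seeded at 1000 per well and allowed to settle 4 hours at 37 degrees C before pin transfer of compounds as an 11-point series. Viability was read by CellTiter-Glo luminescence after 72 hours' exposure.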

[10] = A2780 Cisplatin Sensitive Ovarian Cancer Cell Toxicity qHTS against the NCATS CANVASS Library (AID 1347353); settings: A2780 ovarian cancer viability, ATPLite luminescence, 72 h; at 46.1 µM (top of the series); further: nearly all actives have a fitted effect of over 60% in size
In short: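 A2780 cisplatin-sensitive cells (750 per well) were seeded, left 4 h at 37 °C, then pin-dosed in an 11-point series. After 72 h at 37 °C/5% CO2, viability was measured as ATPLite luminescence.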

[11] = UWB1.289-WTBRCA1 Cancer Cell Toxicity qHTS against the NCATS CANVASS Library (AID 1347354)
In short: as §2

[12] = HEK-293 Cancer Cell Toxicity qHTS against the NCATS CANVASS Library (AID 1347355); settings: HEK-293 viability, CellTiter-Glo luminescence, 72 h; at 46.1 µM (top of the series); further: nearly all actives have a fitted effect of over 65% in size
In short: as §2

[13] = HPAF-II 24hr Apoptosis Induction qHTS against the NCATS CANVASS Library (AID 1347356)
In short: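 HPAF-II cells (500/well) in DMEM + 10% FBS were treated with an 11-point compound series for 24 hours at 37 degrees C. Caspase-3/7 activity was then read by Caspase-Glo DEVD luminescence after 15 min.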

[14] = HEK293 18hr Apoptosis Induction qHTS against the NCATS CANVASS Library (AID 1347357)
In short: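 HEK293 cells (500/well, DMEM + 10% FBS) treated with an 11-point series for 18 h at 37 degrees C. Caspase-3/7 activity read by Caspase-Glo luminescence after 15 min at room temperature.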

[15] = HPAF-II 12hr Apoptosis Induction qHTS against the NCATS CANVASS Library (AID 1347358)
In short: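 HPAF-II cells (500/well, DMEM + 10% FBS) were exposed to compounds for 12 hours at 37 degrees C. Caspase-3/7 activity was then read by Caspase-Glo 3/7 luminescence after 15 min at room temperature.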

[16] = HEK293 24hr Apoptosis Induction qHTS against the NCATS CANVASS Library (AID 1347359)
In short: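 HEK293 cells, 500 per well, exposed to an 11-point compound series for 24 hours at 37 degrees C. Caspase 3/7 activity read by Caspase-Glo luminescence (DEVD substrate) after 15 min at room temperature.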

[17] = HPAF-II 18hr Apoptosis Induction qHTS against the NCATS CANVASS Library (AID 1347360)
In short: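 HPAF-II cells at 500/well were exposed for 18 h at 37 C to an 11-point compound series. Caspase-3/7 activity was read by Caspase-Glo luminescence after 15 min at RT.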

[18] = HEK293 12hr Apoptosis Induction qHTS against the NCATS CANVASS Library (AID 1347361)
In short: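 HEK293 cells (500/well) were exposed to an 11-point qHTS concentration series for 12 hours at 37 degrees C. Caspase-3/7 activity was then read by DEVD-substrate luciferase luminescence after 15 min at room temperature.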

[19] = SW1088 Cancer Cell Toxicity qHTS against the NCATS CANVASS Library (AID 1347350); settings: SW1088 viability, CellTiter-Glo luminescence, 72 h; further: potency means the concentration at half of the fitted maximal effect; nearly all actives have a fitted effect of over 75% in size
In short: as §1

[20] = test system: NAD(P)H diaphorase (Clostridium kluyveri); assay: Diaphorse counterscreen qHTS: Assay Interference Panel against the NCATS CANVASS Library (AID 1347362)
In short: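 Clostridium kluyveri diaphorase in PBS + 0.01% Tween-20 preincubated 15 min with compounds. Resazurin and NADH then added for 5 min at room temperature in the dark; resorufin fluorescence read (ex 525, em 598).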

Measured: Potency

C[C@H]1COc2c(N3CCN(C)CC3)c(F)cc3c(=O)c(C(=O)O)cn1c23
inactive: [1] | [2]

CC(C)c1cc(C(C)C)c(CC(=O)NS(=O)(=O)Oc2c(C(C)C)cccc2C(C)C)c(C(C)C)c1
active: [2] 5.87 µM

CN(C)CC(=O)N1CCC(c2ccc(NC(=O)c3ncc(C#N)[nH]3)c(C3=CCCCC3)c2)CC1
inactive: [2]

O=c1c(O)c(-c2ccc(O)c(O)c2)oc2cc(O)ccc12
inactive: [2] | [3] | [4] | [6] | [7] | [8] | [9] | [10] | [11] | [12] | [13] | [14] | [15] | [16] | [17] | [18]
active: [5] 7.47 µM

c1cc(N[C@@H]2CCNC2)nc(-c2cnc3ccc(-c4cn[nH]c4)cn23)c1
inactive: [1] | [2]

Cc1ccc(-n2[nH]c(C)c(N=Nc3cccc(-c4cccc(C(=O)O)c4)c3O)c2=O)cc1C
inactive: [1]

CN[C@@H]1C[C@H]2O[C@@](C)([C@H]1OC)n1c3ccccc3c3c4c(c5c6ccccc6n2c5c31)C(=O)N[C@H]4O
active: [1] 10.4 µM

C=C(C)[C@@H]1CC[C@]2(C(=O)O)CC[C@]3(C)[C@H](CC[C@@H]4[C@@]5(C)CC[C@H](O)C(C)(C)[C@@H]5CC[C@]43C)[C@@H]12
active: [7] 18.8 µM | [19] 4.73 µM
inactive: [8] | [13] | [14] | [15] | [16] | [17] | [18] | [20]

CNC(=O)c1cccc(-c2ccc3c(N4CCOC[C@H]4C)nc(N4CCOC[C@H]4C)nc3n2)c1
inactive: [1]

CCCCCCCCc1ccc(CCC(N)(CO)CO)cc1
active: [1] 26.2 µM | [2] 16.5 µM
